This is an account of results in PubChem BioAssay (NCI).

Test systems include DU-145 prostate; K-562 leukemia; MALME-3M melanoma; MDA-MB-231 breast; RXF 393 renal; SF-268 CNS; SF-295 CNS; SF-539 CNS; M14 melanoma; HCT-15 colon; HT29 colon; SNB-75 CNS; SNB-19 CNS; U251 CNS; PC-3 prostate; SK-MEL-5 melanoma; UACC-62 melanoma; LOX IMVI melanoma; SK-MEL-28 melanoma.
What all share (experiment): NCI-60 one-dose screen, 48 h (100 = growth as untreated, 0 = no growth, -100 = all killed)
Conditions in all cases: 10 µM

The panel holds about 83,000 compounds, 20% with a hit somewhere; the sample as a whole holds those more often.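 Percent growth is the endpoint: 0 to 100 indicates growth inhibition (40 means 60% inhibition), 0 means no net growth, and negative values indicate cell death.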 Values without a mark were called inactive. Calls of active or inactive are those of the source. Rule for the calls: active = growth percent below 10; inactive = the rest.

Turning to `CNC(=O)c1cn(C2CC2)c2cc(N3CCN(C(=O)c4cc(OC)c(OC)c(OC)c4)CC3)c(F)cc2c1=O`, the growth is 104% with DU-145 prostate; 104% with K-562 leukemia; 103% in the assay on MALME-3M melanoma; 98.2% in the assay on MDA-MB-231 breast; 112% with RXF 393 renal; 96.8% with SF-268 CNS. Also, the growth is 98% with SF-295 CNS; 98.9% in the assay with SF-539 CNS; 109% with M14 melanoma; 100% in the assay on HCT-15 colon; 99.2% with HT29 colon; 96% with SNB-75 CNS. Further, the growth with SNB-19 CNS is 96.4%; in the assay with U251 CNS, 96.3%; in the assay on PC-3 prostate it was 89.9%; in the assay on SK-MEL-5 melanoma, 98.3%; in the assay on UACC-62 melanoma it was 96.5%; in the assay with LOX IMVI melanoma, 94.7%. Moreover, the growth in the assay on SK-MEL-28 melanoma was 105%.
On to `CC(C)(C)c1ccc(S(=O)(=O)Oc2ccc(NC(=O)C3CCCCC3)cc2)cc1`, for which the growth with DU-145 prostate is 59.2%; in the assay with K-562 leukemia it was 27%; in the assay with MALME-3M melanoma, 78.9%; in the assay on MDA-MB-231 breast it was 72%; in the assay with RXF 393 renal it was 65.1%; with SF-268 CNS, 70.6%. For the same molecule, the growth with SF-295 CNS is 22.8%; with SF-539 CNS, 73.2%; with M14 melanoma, 60.1%; in the assay with HCT-15 colon it was 36.8%; in the assay with HT29 colon it was 44.9%; in the assay with SNB-75 CNS it was 80.1%. Further, the growth was 49.2% in the assay on SNB-19 CNS; 43.9% in the assay on U251 CNS; 22.3% with PC-3 prostate; 26.3% in the assay on SK-MEL-5 melanoma; 31.1% with UACC-62 melanoma; 48.7% in the assay with LOX IMVI melanoma. In addition, the growth with SK-MEL-28 melanoma is 66.8%.
Consider `C[C@@H](C[C@H](CCO)c1ccccc1)c1ccc2ccccc2c1`, for which the growth is -40.9% (active) with DU-145 prostate; -35.2% (active) in the assay on K-562 leukemia; -87.6% (active) in the assay on MALME-3M melanoma; -73.6% (active) in the assay with MDA-MB-231 breast; -87.4% (active) in the assay on RXF 393 renal; -70.4% (active) in the assay with SF-268 CNS. For the same molecule, the growth in the assay on SF-295 CNS was -89.2% (active); with SF-539 CNS it was -82.7% (active); in the assay with M14 melanoma it was -84.2% (active); with HCT-15 colon it was -75% (active); in the assay with HT29 colon, -72.8% (active); in the assay with SNB-75 CNS it was -8.12% (active). Also, the growth in the assay with SNB-19 CNS is -78.3% (active); in the assay on U251 CNS, -95% (active); with PC-3 prostate, -89.2% (active); in the assay on SK-MEL-5 melanoma it was -87.9% (active); in the assay with UACC-62 melanoma, -76.2% (active); with LOX IMVI melanoma, -94.5% (active). Further, the growth in the assay with SK-MEL-28 melanoma is -79.3% (active).
Take `COc1cc2c3c(n([C@@H]4CCOC4)c(=O)c2cc1OC)-c1cc2c(cc1C3=O)OCO2`: the growth in the assay on DU-145 prostate was 24.2%; in the assay with K-562 leukemia it was 55%; with MALME-3M melanoma it was 75.6%; with MDA-MB-231 breast, 91%; in the assay with RXF 393 renal, 52.4%; in the assay on SF-268 CNS it was 35%. The growth in the assay on SF-295 CNS was 1.17% (active); in the assay with SF-539 CNS, -3.51% (active); in the assay on M14 melanoma, 16.5%; with HCT-15 colon it was 60.5%; in the assay on HT29 colon, 42.9%; in the assay on SNB-75 CNS it was 38%. Besides, the growth in the assay with SNB-19 CNS was 30.1%; with U251 CNS, 13.4%; in the assay on SK-MEL-5 melanoma, 14.2%; in the assay with UACC-62 melanoma it was 3.12% (active); in the assay with LOX IMVI melanoma, 9.49% (active); with SK-MEL-28 melanoma, 73.2%.
Regarding `CNC(=O)c1cc(Oc2ccc3c(c2)sc2nc(-c4ccc(NC(=O)Nc5ccc(Cl)c(C(F)(F)F)c5)cc4)cn23)ccn1`, the growth was 75.5% in the assay with DU-145 prostate; 74.7% with K-562 leukemia; 83.7% in the assay on MALME-3M melanoma; 77.4% in the assay with MDA-MB-231 breast; 84.6% in the assay with RXF 393 renal; 84.8% in the assay with SF-268 CNS. Besides, the growth in the assay with SF-295 CNS is 76.3%; in the assay with SF-539 CNS it was 56.2%; in the assay on M14 melanoma it was 85.5%; with HCT-15 colon it was 71.4%; in the assay with HT29 colon, 67.2%; in the assay on SNB-75 CNS, 66.6%. Further, the growth was 85.7% with SNB-19 CNS; 61.9% with U251 CNS; 64% in the assay with PC-3 prostate; 86.6% with SK-MEL-5 melanoma; 88% with UACC-62 melanoma; 76.1% in the assay with LOX IMVI melanoma. Besides, the growth in the assay with SK-MEL-28 melanoma is 88.4%.
As to `CC(=O)N[C@H](C(=O)N[C@@H](CCCNC(=N)N)C(=O)N[C@@H](CCCCN)C(=O)N[C@@H](CCCNC(=N)N)C(=O)N[C@]1(C)CCC/C=C\CCC[C@@](C)(C(=O)N[C@@H](CC(C)C)C(=O)N[C@@H](CC(C)C)C(=O)N[C@@H](CCC(N)=O)C(=O)N[C@@H](CCC(=O)O)C(=O)N[C@@H](CCCNC(=N)N)C(=O)N[C@@H](CCC(=O)O)C(=O)N[C@@H](CC(C)C)C(=O)N[C@H](C(=O)N[C@@H](CCC(=O)O)C(N)=O)C(C)C)NC(=O)[C@H](CCCNC(=N)N)NC(=O)[C@H](CC(C)C)NC1=O)C(C)C`, the growth with DU-145 prostate was 99.7%; in the assay with K-562 leukemia, 104%; in the assay with MALME-3M melanoma, 137%; with MDA-MB-231 breast, 108%; in the assay on RXF 393 renal it was 119%; with SF-268 CNS, 101%. The growth was 106% in the assay with SF-295 CNS; 102% with SF-539 CNS; 107% in the assay on M14 melanoma; 109% in the assay with HCT-15 colon; 95.3% in the assay with HT29 colon; 119% in the assay on SNB-75 CNS. Besides, the growth in the assay with SNB-19 CNS was 105%; with U251 CNS, 100%; in the assay with PC-3 prostate, 104%; in the assay on SK-MEL-5 melanoma, 102%; with UACC-62 melanoma it was 105%; in the assay with LOX IMVI melanoma it was 105%. Besides, in the assay on SK-MEL-28 melanoma, the growth is 111%.
Take `N#Cc1c(-c2ccc(Cl)cc2)csc1NC(=O)Nc1ccc(Cl)c(C(F)(F)F)c1`: the growth in the assay with DU-145 prostate is 5.84% (active); in the assay on K-562 leukemia it was 9.03% (active); in the assay on MALME-3M melanoma it was -26.7% (active); in the assay on MDA-MB-231 breast, 2.12% (active); with RXF 393 renal it was 33.7%; with SF-268 CNS, 27.8%. In addition, the growth in the assay on SF-295 CNS was -27.2% (active); with SF-539 CNS, 31.5%; in the assay on M14 melanoma, 8.06% (active); in the assay on HCT-15 colon it was 4.52% (active); in the assay on HT29 colon it was 1.62% (active); in the assay on SNB-75 CNS it was 36.5%. In addition, the growth in the assay with SNB-19 CNS is 31.6%; in the assay on U251 CNS, 2.57% (active); in the assay with PC-3 prostate, 1.89% (active); with SK-MEL-5 melanoma, -24.2% (active); in the assay with UACC-62 melanoma it was 16.2%; with LOX IMVI melanoma it was 11.7%. In addition, the growth with SK-MEL-28 melanoma is 28.4%.
Consider `C#CCOc1c(OC)cc(C(=O)/C(C)=C/c2cccc(N=[N+]=[N-])c2)cc1OC`, for which the growth was 11.7% in the assay on DU-145 prostate; 14.4% with K-562 leukemia; 54.7% with MALME-3M melanoma; 30.5% with MDA-MB-231 breast; -8.56% (active) with RXF 393 renal; 42.6% with SF-268 CNS. Also, the growth is 8.17% (active) with SF-295 CNS; -12.5% (active) with SF-539 CNS; 5.53% (active) with M14 melanoma; 18.7% in the assay on HCT-15 colon; 2.11% (active) in the assay on HT29 colon; 15.1% with SNB-75 CNS. The growth with SNB-19 CNS is 34.5%; with U251 CNS, 18.7%; in the assay on PC-3 prostate, 22.7%; in the assay with SK-MEL-5 melanoma, 35.2%; in the assay on UACC-62 melanoma, 37.7%; in the assay on LOX IMVI melanoma, 30.4%. For the same molecule, in the assay on SK-MEL-28 melanoma, the growth was 58.8%.
